The record followed here is PubChem BioAssay.

Several values for one entry are separate records, joined by “and”; a condition that tells them apart may be missing. Equal values may be shown once. Inconclusive results are not listed. Activity calls are given as the source filed them. Unless noted, the rule behind the calls is not given here.

The nature of assay [1]: compounds altering circadian rhythm period length – cell-based, LOPAC library, luminescence reporter (AID 2774).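 Note: values are relative to mean of DMSO wells on each plate.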 The note with it: circadian reporter cells, at 7 µM, actives lie on both sides.
Assay [2] in a line: viability loss with induced miR-34 in A549 – imaging, A549 dox-inducible miR-34, nuclei and caspase counts, primary screen (AID 1347080;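 active = compounds whose cell count with miR-34 switched on is under 0.7 times the count with it off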). The note with it: A549 miR-34 inducible, Hoechst nuclei count, 48 h.
A short description of assay [3]: galactose survival enhancers in mitochondrial complex I cybrids – cell-based, galactose medium, ATP luminescence, primary screen (AID 1645843;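 active = z-score of at least 1.8 in each of two replicates, scored against plate mean and spread of sample wells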;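 note: positive z means more ATP and so rescue of galactose-driven cybrid death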). Conditions: complex I mutant cybrid cells, 72 h, stronger effect = higher value.
For assay [4], the system named is Hepatitis C virus NS3 helicase. Briefly: blockers of NS3h binding to ssDNA – biochemical, fluorescence polarization, LOPAC1280 library, primary screen (AID 687035; in the data active = inhibition above about 37%). The note with it: Purified HCV NS3 helicase, Cy5-dT15 ssDNA binding fluorescence polarization; stronger effect = higher value; concentration not given here.
Assay [5] in a line: compounds altering Cy5-DNA-NS3h complex signal – biochemical, LOPAC1280, artefact control for HCV NS3 helicase inhibitor project (AID 687037). Conditions: Cy5-DNA-NS3h complex fluorescence interference counterscreen. A general note: A counterscreen serves to expose hits that act by an unwanted route or on another target.
Assay [6] in a line: P. berghei load reduction in hepatocytes – cell-based, HepG2, luciferase luminescence, HepG2 viability, primary screen (AID 624349; in the data active = parasite load remaining mostly below about 12%, no sharp cut-off; inactive = mostly above about 10%;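 note: 100% = mean of DMSO negative control wells on the same plate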). Conditions: P. berghei liver stage in HepG2, luciferase luminescence, concentration not given here; parasite load remaining: stronger effect = lower value; viability: measured here: HepG2 viability without parasites.
The target in assay [7] is ATP-dependent translocase ABCB1 (Homo sapiens) (UniProt P08183). Briefly: P-glycoprotein substrate transport blockade – cell-based (AID 377; in the data active = fluorescence slope change above about 50%). Conditions: MDR1-expressing cells, fluorescent substrate accumulation slope; stronger effect = higher value; concentration not given here.
Assay [8] in a line: compounds altering viability of human ES cells (AID 493140).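 Note: cells exposed to compounds for four days before counting.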 The note with it: human embryonic stem cell survival screen; stronger effect = higher value.
Setting [9] is: stronger effect = lower value, cell number ratio, induced over uninduced.
Where [10] appears, read: measured here: relative caspase fold change +Dox/-Dox.
Setting [11] is: measured here: total cells with miR-34 induction, stronger effect = lower value.
Where [12] appears, read: measured here: total cells without miR-34 induction.

For orientation: inhibition means the relative decrease from the control value, in per cent. In general, viability refers to a read-out of living cells in per cent, often relative to untreated cells.

Sequence of ATP-dependent translocase ABCB1 (Homo sapiens) (P08183 whole entry, looked up): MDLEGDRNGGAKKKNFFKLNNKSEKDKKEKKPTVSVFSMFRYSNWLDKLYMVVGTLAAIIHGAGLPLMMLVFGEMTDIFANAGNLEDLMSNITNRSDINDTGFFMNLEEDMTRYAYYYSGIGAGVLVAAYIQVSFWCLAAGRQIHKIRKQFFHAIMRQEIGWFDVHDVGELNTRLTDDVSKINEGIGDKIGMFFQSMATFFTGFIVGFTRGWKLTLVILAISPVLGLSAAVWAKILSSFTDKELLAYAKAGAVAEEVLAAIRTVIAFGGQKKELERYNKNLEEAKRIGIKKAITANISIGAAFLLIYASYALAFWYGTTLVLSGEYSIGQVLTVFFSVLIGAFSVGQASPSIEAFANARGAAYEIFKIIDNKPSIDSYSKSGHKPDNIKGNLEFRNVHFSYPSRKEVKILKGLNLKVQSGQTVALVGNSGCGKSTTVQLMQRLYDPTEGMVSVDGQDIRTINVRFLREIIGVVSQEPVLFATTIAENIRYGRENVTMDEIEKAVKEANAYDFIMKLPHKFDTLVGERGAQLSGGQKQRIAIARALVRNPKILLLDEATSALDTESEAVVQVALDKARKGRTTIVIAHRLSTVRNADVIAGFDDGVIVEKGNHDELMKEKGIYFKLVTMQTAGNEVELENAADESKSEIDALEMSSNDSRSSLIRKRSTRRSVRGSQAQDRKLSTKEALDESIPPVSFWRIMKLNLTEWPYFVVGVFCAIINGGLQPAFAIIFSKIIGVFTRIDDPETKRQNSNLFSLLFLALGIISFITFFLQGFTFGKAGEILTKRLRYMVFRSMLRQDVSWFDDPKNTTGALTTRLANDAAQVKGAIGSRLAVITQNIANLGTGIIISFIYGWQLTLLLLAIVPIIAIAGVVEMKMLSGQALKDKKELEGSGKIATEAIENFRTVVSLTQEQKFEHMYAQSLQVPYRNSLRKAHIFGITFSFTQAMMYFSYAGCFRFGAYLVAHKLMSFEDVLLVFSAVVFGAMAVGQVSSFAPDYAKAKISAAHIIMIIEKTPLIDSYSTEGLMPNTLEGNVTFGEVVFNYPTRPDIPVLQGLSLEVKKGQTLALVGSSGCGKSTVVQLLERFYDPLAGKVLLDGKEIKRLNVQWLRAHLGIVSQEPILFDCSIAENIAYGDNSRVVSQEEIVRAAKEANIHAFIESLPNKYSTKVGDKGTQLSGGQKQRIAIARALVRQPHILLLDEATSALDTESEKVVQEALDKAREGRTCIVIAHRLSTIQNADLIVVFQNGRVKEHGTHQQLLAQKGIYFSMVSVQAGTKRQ

With `CN(C)C(=O)/N=N/C(=O)N(C)C`, the period change in assay [1] was 0.015 h (inactive). Also, the fold change was 1.04 (inactive) in assay [2] (setting [9]) and 1.27 in assay [2] (setting [10]). Moreover, the cell count is 10000 in assay [2] (setting [11]) and 9690 in assay [2] (setting [12]). Moreover, the z-score in assay [3] was -1.03 (inactive).

Regarding `N#C/C(=C\c1ccc(O)c(O)c1)C(=O)NCCCNC(=O)/C(C#N)=C/c1ccc(O)c(O)c1`, the period change in assay [1] is -0.285 h (inactive). Also, the inhibition in assay [4] is 37% (active). For the same compound, the fluorescence ratio (interference) in assay [5] is 1 (inactive). The fold change is 0.987 (inactive) in assay [2] (setting [9]) and 1.18 in assay [2] (setting [10]). The cell count in assay [2] (setting [11]) is 9720; in assay [2] (setting [12]), 9850. Also, in assay [3], the z-score was -0.275 (inactive).

On to `N=C(N)SCCc1cccc(CCSC(=N)N)c1`, for which the period change in assay [1] was 0.115 h (inactive). The fold change was 1.01 (inactive) in assay [2] (setting [9]) and 0.632 in assay [2] (setting [10]). Further, the cell count came to 6390 in assay [2] (setting [11]) and 6310 in assay [2] (setting [12]).

For `CCC[C@@H]1C[C@@H](C(=O)N[C@@H]([C@H]2O[C@H](SC)[C@H](O)[C@@H](O)[C@@H]2O)[C@@H](C)O)N(C)C1`, the parasite load remaining in assay [6] is 53.4% (inactive) and 46.6% (inactive). The viability in assay [6] was 129% and 47.8%. Moreover, the fold change in assay [2] (setting [9]) was 0.982 (inactive) and 0.853 (inactive); in assay [2] (setting [10]), 0.967 and 1.36. For the same compound, the cell count in assay [2] (setting [11]) is 11000 and 8020; in assay [2] (setting [12]), 11200 and 9400. Also, the z-score in assay [3] was 1.21 (inactive).

`NC[C@H]1O[C@@H](n2cnc3c(N)ncnc32)[C@H](O)[C@@H]1O`: the inhibition in assay [4] was -3% (inactive). Also, the fluorescence ratio (interference) in assay [5] is 1 (inactive). The fold change was 1.07 (inactive) in assay [2] (setting [9]) and 1.37 in assay [2] (setting [10]). Moreover, the figures for the cell count in assay [2] (setting [11]) and in assay [2] (setting [12]) were 9860 and 9210, respectively. In assay [3], the z-score was 1.03 (inactive).

For the compound `CC[C@@H]1Cc2cc(O)ccc2C2=C1c1ccc(O)cc1C[C@H]2CC`, the period change in assay [1] is -0.02 h (inactive). Further, the inhibition in assay [4] is 0% (inactive). Moreover, the fluorescence ratio (interference) in assay [5] is 1 (inactive). The fold change in assay [2] (setting [9]) was 1.3 (inactive); in assay [2] (setting [10]), 0.93. Besides, the cell count came out at 4580 in assay [2] (setting [11]) and 3520 in assay [2] (setting [12]). In assay [3], the z-score is -0.765 (inactive).

With `O=C1O/C(=C/Br)CCC1c1cccc2ccccc12` (configuration not stated), the period change in assay [1] was -0.24 h (inactive). In addition, the inhibition in assay [4] is 0% (inactive). Besides, the fluorescence ratio (interference) in assay [5] is 1 (inactive). Further, the fold change is 0.964 (inactive) in assay [2] (setting [9]) and 0.87 in assay [2] (setting [10]). The cell count turned out to be 4330 in assay [2] (setting [11]) and 4490 in assay [2] (setting [12]).

On to `NC(N)=N[C@@H](CCC(=O)O)C(=O)O`, for which the period change in assay [1] was 0.01 h (inactive). In assay [4], the inhibition is -3% (inactive). For the same compound, the fluorescence ratio (interference) in assay [5] is 1 (inactive). For the same compound, the fold change is 0.954 (inactive) and 0.929 (inactive) in assay [2] (setting [9]); 1.36 and 1.31 in assay [2] (setting [10]). The cell count is 9760 and 6110 in assay [2] (setting [11]); 10200 and 6580 in assay [2] (setting [12]). The z-score in assay [3] was 0.175 (inactive).

`NCCC1CCCC(CCN)N1` (configuration not stated): the period change in assay [1] was 0.21 h (inactive). For the same compound, the inhibition in assay [4] is -7% (inactive). Moreover, in assay [5], the fluorescence ratio (interference) is 0.9 (inactive). Also, the fold change in assay [2] (setting [9]) was 1.09 (inactive); in assay [2] (setting [10]), 1.24. In addition, the cell count in assay [2] (setting [11]) is 10800; in assay [2] (setting [12]), 9840. Moreover, in assay [3], the z-score is 0.405 (inactive).

Turning to `CC[C@@]1([C@@H]2O[C@@H]([C@H]3O[C@@](O)(CO)[C@H](C)C[C@@H]3C)C[C@@H]2C)CC[C@H]([C@]2(C)CC[C@]3(C[C@H](O)[C@@H](C)[C@@H]([C@@H](C)[C@@H](OC)C(C)C(=O)O)O3)O2)O1` (some centres not stated), the fluorescence slope change in assay [7] was 168% (active). Further, in assay [8], the survival was 0.417 (inactive). The fold change is 1.05 (inactive) in assay [2] (setting [9]) and 1.84 in assay [2] (setting [10]). The cell count in assay [2] (setting [11]) came out at 1810; in assay [2] (setting [12]) it was 1730.

For the compound `N.N.N.N.N.N.N.N.N.N.N.N.N.N.O.O.[Cl-].[Cl-].[Cl-].[Cl-].[Cl-].[Cl-].[Ru+4].[Ru+5].[Ru+5]`, the period change in assay [1] was 0.18 h (inactive). The inhibition in assay [4] is -98% (inactive). Further, the fluorescence ratio (interference) in assay [5] was 0 (active). The fold change was 1.03 (inactive) in assay [2] (setting [9]) and 0.871 in assay [2] (setting [10]). Moreover, the cell count in assay [2] (setting [11]) stood at 10700; in assay [2] (setting [12]), 10400. Also, the z-score in assay [3] was -0.735 (inactive).

As for `O=C1C=CC(=O)c2c1ccc1c2ccc2ccccc21`, in assay [7], the fluorescence slope change is 25.9% (inactive). Besides, the survival in assay [8] is 5.83 (inactive). Further, the parasite load remaining in assay [6] is 14.2% (inactive) and 61.1% (inactive). In addition, the viability in assay [6] was 64.9% and 72.9%. Besides, the fold change in assay [2] (setting [9]) was 0.87 (inactive); in assay [2] (setting [10]), 1.13. The cell count came to 7950 in assay [2] (setting [11]) and 9140 in assay [2] (setting [12]).

For the compound `N=c1ccn2c(n1)OC1[C@@H](O)[C@@H](CO)O[C@H]12` (some centres not stated), the period change in assay [1] is -0.115 h (inactive). In addition, in assay [4], the inhibition was -5% (inactive). The fluorescence ratio (interference) in assay [5] is 1 (inactive). Also, the fold change was 1.14 (inactive) in assay [2] (setting [9]) and 1.55 in assay [2] (setting [10]). Also, the cell count in assay [2] (setting [11]) was 1970; in assay [2] (setting [12]), 1730. The z-score in assay [3] was -1.23 (inactive).

`Oc1ccc(Cn2cc[nH]c2=S)cc1`: the period change in assay [1] was 0.16 h (inactive). Besides, the inhibition in assay [4] is -4% (inactive). Further, the fluorescence ratio (interference) in assay [5] is 1 (inactive). For the same compound, the fold change in assay [2] (setting [9]) is 0.942 (inactive); in assay [2] (setting [10]), 1.11. Also, the cell count in assay [2] (setting [11]) is 9950; in assay [2] (setting [12]), 10600. Also, in assay [3], the z-score is 0.15 (inactive).

Regarding `Nc1nc(SCc2ccc([N+](=O)[O-])cc2)c2ncn([C@@H]3O[C@H](CO)[C@H](O)C3O)c2n1` (some centres not stated), the period change in assay [1] was -0.105 h (inactive). For the same compound, the inhibition in assay [4] was -2% (inactive). Moreover, in assay [5], the fluorescence ratio (interference) was 0.9 (inactive). For the same compound, the fold change was 1.08 (inactive) in assay [2] (setting [9]) and 0.784 in assay [2] (setting [10]). Also, the cell count in assay [2] (setting [11]) was 10100; in assay [2] (setting [12]), 9310. In addition, in assay [3], the z-score is -0.085 (inactive).

With `O=C(O)CCC(=O)N1CCCC1C(=O)O` (configuration not stated), the period change in assay [1] was -0.225 h (inactive). The inhibition in assay [4] is -2% (inactive). In addition, the fluorescence ratio (interference) in assay [5] was 1 (inactive). In addition, the fold change was 0.97 (inactive) in assay [2] (setting [9]) and 1.16 in assay [2] (setting [10]). Besides, the cell count stood at 9450 in assay [2] (setting [11]) and 9740 in assay [2] (setting [12]). Moreover, the z-score in assay [3] is 0.565 (inactive).

In the case of `Cc1ccc2c(c1)C(N1CCN(C)CC1)=Nc1cccnc1N2`, the period change in assay [1] is 0.2 h (inactive). Besides, the inhibition in assay [4] was -2% (inactive). For the same compound, the fluorescence ratio (interference) in assay [5] was 1 (inactive). Also, the values for the fold change in assay [2] (setting [9]) and in assay [2] (setting [10]) were 1 (inactive) and 1.15, respectively. For the same compound, the figures for the cell count in assay [2] (setting [11]) and in assay [2] (setting [12]) were 8670 and 8630, respectively. Further, in assay [3], the z-score was 0.01 (inactive).

On to `CC(=O)O[C@H]1CC2(C)[C@@H](C[C@@H](O)[C@H]3[C@@]4(C)CC[C@@H](O)[C@@H](C)[C@@H]4CC[C@@]32C)C1=C(CCC=C(C)C)C(=O)O` (some centres not stated), for which the period change in assay [1] is -0.06 h (inactive). Moreover, the inhibition in assay [4] was -2% (inactive). Moreover, the fluorescence ratio (interference) in assay [5] is 1 (inactive). Also, the fold change is 0.982 (inactive) in assay [2] (setting [9]) and 1.41 in assay [2] (setting [10]). Besides, the cell count in assay [2] (setting [11]) came to 9740; in assay [2] (setting [12]) it was 9920. Moreover, the z-score in assay [3] is 4.71 (active).

With `NC(=S)c1ccc[n+]([C@@H]2O[C@@H](COP(=O)([O-])OP(=O)(O)OC[C@H]3O[C@@H](n4cnc5c(N)ncnc54)C(OP(=O)(O)O)[C@H]3O)C(O)C2O)c1` (some centres not stated), in assay [1], the period change was 0.055 h (inactive). Also, the inhibition in assay [4] is -5% (inactive). Moreover, the fluorescence ratio (interference) in assay [5] is 1 (inactive). Further, the fold change is 0.943 (inactive) in assay [2] (setting [9]) and 1.17 in assay [2] (setting [10]). Also, the cell count in assay [2] (setting [11]) came out at 10100; in assay [2] (setting [12]) it was 10700. In addition, in assay [3], the z-score was 0.57 (inactive).
